Screening data as filed in PubChem.
Shown are actives, neighbours in structure and some others; about 8.9% of the full set was active somewhere.
ALDH1A1 inh – blocks purified human ALDH1A1 activity; hit rate 7.3% among 220,000; Purified ALDH1A1, NADH fluorescence, propionaldehyde substrate; AID 1030; Potency, µM (series often up to 75.3 µM), inactives show top-dose activity, negative = inhibition, actives largely listed as inhibitors; active means well fitted inhibition curve with a large enough effect, not every such curve was filed as active; inconclusive means small, poorly fitted or top-dose-only effect, or another doubt; inactive means no such curve, though single readings can be large or run the other way;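 further: potency means the concentration at half of the fitted maximal effect; plate controls were no enzyme wells and a reference inhibitor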
IMPase Li cell – cell-permeable IMPase inhibitors with lithium potentiation | hit rate 0.35% among 210,000 | Potency, µM (top dose mostly 59.4 µM), for the others: at the highest dose activity, negative = IMPase inhibition, actives largely listed as inhibitors | CHO-M1 cells, IP1 TR-FRET (IP-One), carbachol + lithium;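 further: IP1 builds up when IMPase is blocked and the TR-FRET signal falls; potency means the concentration at half of the fitted maximal effect; plate controls were basal vehicle for no effect and high inhibitor control for full effect; nearly all actives have a fitted effect of over 50% in size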
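CHO-M1, 2000 cells/well, 16–30 h culture; cpd + low Li+, 30 min 37C; lysis with d2-IP1/Eu-anti-IP1 Ab, 10 min RT; TR-FRET 665/620 ratio and 620 channel; AC50 via Hill.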
IMPase cell inh – membrane-permeable compound that blocks inositol monophosphatase | inhibition (IP1 accumulation), % at 46.1 µM | 120,000 tested, under 10 active | P97697 | CHO-M1 cells, IP1 accumulation, HTRF TR-FRET ratio; active means well fitted curve in the direction sought with a large enough effect in the signal ratio, not every such curve was filed as active; inconclusive means small, poorly fitted or top-dose-only effect, or a change in a side signal; inactive means no such curve, though single readings can be large or run the other way; the % refers to the signal ratio;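 further: cells stimulated with carbachol in lithium chloride buffer; plate controls were DMSO basal wells for no effect and reference inhibitor wells for full effect; higher means more IMPase inhibition seen as more IP1 and lower FRET ratio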
Target sequence (P97697 whole entry, looked up): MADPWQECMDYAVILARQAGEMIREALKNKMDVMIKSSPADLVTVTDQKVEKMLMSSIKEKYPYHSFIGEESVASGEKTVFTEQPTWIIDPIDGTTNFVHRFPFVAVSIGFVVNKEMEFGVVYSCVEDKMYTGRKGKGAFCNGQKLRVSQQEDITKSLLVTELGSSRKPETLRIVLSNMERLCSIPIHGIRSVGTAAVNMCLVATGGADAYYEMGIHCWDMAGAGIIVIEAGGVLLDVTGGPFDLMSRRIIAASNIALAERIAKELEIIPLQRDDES
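Elevated IP1 in lysates lowers TR-FRET signal (665/620 ratio and 620 channel reported). Cells were CHO-M1, given carbachol (50 uM as added) plus 50mM LiCl, pH 7.4, 30 min, 37C; compounds titrated up to 46 uM; AC50 by Hill equation.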
HPGD inh – blocks human HPGD enzyme activity; P15428; purified HPGD, NADH fluorescence kinetic, PGE2 substrate; Potency, µM, for inactives: at the highest dose activity change, negative = inhibition, hits mostly inhibitors; hit rate 4.3% among 150,000; AID 894; active means well fitted inhibition curve with a large enough effect, not every such curve was filed as active; inconclusive means small, poorly fitted or top-dose-only effect, or another doubt; inactive means no such curve, though single readings can be large or run the other way; further: potency means the concentration at half of the fitted maximal effect
Target sequence (P15428 whole entry, looked up): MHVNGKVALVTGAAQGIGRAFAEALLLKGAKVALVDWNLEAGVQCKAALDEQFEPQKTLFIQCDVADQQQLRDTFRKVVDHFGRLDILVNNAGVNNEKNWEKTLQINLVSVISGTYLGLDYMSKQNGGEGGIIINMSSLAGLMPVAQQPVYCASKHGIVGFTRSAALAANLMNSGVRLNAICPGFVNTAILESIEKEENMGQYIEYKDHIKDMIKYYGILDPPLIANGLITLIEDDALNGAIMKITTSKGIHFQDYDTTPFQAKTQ
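NADH formation kinetics: reaction with 30 uM PGE2 and 1 mM NAD+ (final), 20 nM enzyme, Tris-HCl pH 8 with Tween 20, after 15 min compound preincubation at room temperature. Fluorescence change, last versus first of five reads.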
12-hLO inh – inhibitors of human 12-lipoxygenase (ALOX12). P18054. purified 12-hLO, xylenol orange hydroperoxide absorbance. Potency, µM (top dose mostly 57.1 µM), inactives show at the top dose activity change, negative = inhibition, hits mostly inhibitors. hit rate 0.12% among 150,000. AID 1452; further: potency means the concentration at half of the fitted maximal effect; nearly all actives have a fitted effect of over 55% in size
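Purified human 12hLO (150 nM), preincubated 15 min with compound, then 40 uM arachidonic acid for 30 min, room temperature, Hepes pH 7.0 with 0.01% Triton X-100. Hydroperoxide detected by ferrous iron/xylenol orange; 573/405 nm absorbance ratio gives reaction progress.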
NPSR antag – blocks cAMP signaling of the human neuropeptide S receptor; Q6W5P4; CHO-NPSR cells, cAMP TR-FRET, antagonist mode; Potency, µM (top dose mostly 38.3 µM), for the others: at the top dose activity change, negative = inhibition, actives largely listed as inhibitors; hit rate 1% among 220,000; further: potency means the concentration at half of the fitted maximal effect; nearly all actives have a fitted effect of over 50% in size
The depositor's hits bear a star; ! = not confirmed by another sample; [ ] = dose if it differs, or a comment. Unless noted, the call rests on the fitted dose curve; in most records, active means well fitted curve in the direction sought with a large enough effect; inconclusive means small, poorly fitted or top-dose-only effect, or another doubt; inactive means no such curve, though single readings can be large; an effect the other way counts as inactive or inconclusive. Unless noted, on the % scale 0 is the no-effect control and ±100 the full control effect.

`Cc1ccc(O)c(NC(=O)CCCC(=O)O)c1` gave ALDH1A1 inh 12.0%, IMPase Li cell 0.4%[38.3 µM], IMPase cell inh 3.0, HPGD inh -6.1%, 12-hLO inh -2.6% and NPSR antag 11.5%[7.67 µM].
For Cc1ccc2nc(C3CCN(CC(=O)Nc4ccc5c(c4)OCCO5)CC3)[nH]c2c1 the results were ALDH1A1 inh 22.4µM*, IMPase Li cell 21.0%[38.3 µM], IMPase cell inh -7.5, HPGD inh -5.3%, 12-hLO inh 0.9% and NPSR antag -15.8%[46.1 µM].
For COC(=O)C1CC1C(NC(=O)[C@@H]1CCCN1)c1ccccc1 (some centres not stated) the results were ALDH1A1 inh -5.0%, IMPase Li cell -1.5%, HPGD inh -0.5% and 12-hLO inh -1.1%.
Screening Cc1c(Cl)cccc1NC(=S)/C(=C(\[O-])c1ccc(Cl)s1)[n+]1ccccc1 returned ALDH1A1 inh 9.4%, IMPase Li cell -17.2%, HPGD inh inconclusive, 12-hLO inh 1.8% and NPSR antag 5.6%.
For O=Cc1ccc(-c2ccc(F)cc2)o1 the results were ALDH1A1 inh 1.41µM*, IMPase Li cell -5.6% and NPSR antag 6.3%.
Screening COc1cc(-c2noc(-c3ccccc3C(=O)NCc3ccco3)n2)cc(OC)c1OC returned ALDH1A1 inh 0.6%, IMPase Li cell 15.6%[38.3 µM], IMPase cell inh 8.7, HPGD inh -3.7%, 12-hLO inh 1.5% and NPSR antag -16.8%[46.1 µM].
`CC(NC(=O)c1ccccc1)c1ccc(Br)cc1` (configuration not stated) gave ALDH1A1 inh 1.3%, IMPase Li cell 0.6% and NPSR antag 0.8%.
`O=C(c1ccco1)N(Cc1cccs1)C1CCS(=O)(=O)C1` (configuration not stated) gave ALDH1A1 inh -4.6%, IMPase Li cell -5.6%[38.3 µM], IMPase cell inh 14.1, HPGD inh -6.4%, 12-hLO inh 6.0% and NPSR antag -9.2%[46.1 µM].
Cc1ccccc1NC(=S)NC(C)C(c1cccs1)N1CCOCC1 (configuration not stated) was read as ALDH1A1 inh -3.1%, IMPase Li cell 14.1%, HPGD inh -12.2%, 12-hLO inh 1.1% and NPSR antag -16.7%.
Screening Nc1cc(C(=O)O)c(N)c2c1C(=O)c1ccccc1C2=O returned NPSR antag 3.16µM*.
For CN(C)c1ccc(N=Cc2ccco2)cc1 the results were ALDH1A1 inh 5.01µM*, IMPase Li cell 173.7%[38.3 µM], IMPase cell inh 70.6, HPGD inh -29.2%, 12-hLO inh inconclusive and NPSR antag 7.94µM*.
For N#Cc1c(N)nc(SCC(=O)C23CC4CC(CC(C4)C2)C3)c(C#N)c1-c1ccc(Cl)cc1 the results were ALDH1A1 inh inconclusive, IMPase Li cell 3.55µM*, IMPase cell inh -6.0, HPGD inh inconclusive, 12-hLO inh 1.8% and NPSR antag 3.16µM*.
`O=C(c1scc2c1CCCC2)N1CCCCC1` gave ALDH1A1 inh -7.9%, IMPase Li cell 20.1%[38.3 µM], IMPase cell inh -0.7, HPGD inh 8.91µM*, 12-hLO inh -1.6% and NPSR antag -9.3%[46.1 µM].
For COc1ccc(Cl)cc1NC(=S)NNC(=O)C1(C)CC1(Cl)Cl (configuration not stated) the results were ALDH1A1 inh 28.2µM*, IMPase Li cell -2.3% and NPSR antag -5.4%.
For O=C(c1ccc(CSc2nc3ccncc3[nH]2)cc1)N1CCCCCC1 the results were NPSR antag -1.7%.
CC(C)c1onc(C(=O)N2CCN(Cc3ccccc3)CC2)c1[N+](=O)[O-] was read as ALDH1A1 inh 2.51µM*, IMPase Li cell -2.1%, HPGD inh -7.9%, 12-hLO inh -2.2% and NPSR antag 14.2%.
Cc1ccc(S(=O)(=O)Nc2ccc(O)c3ncccc23)cc1 was read as ALDH1A1 inh 1.26µM*, IMPase Li cell 27.0% and NPSR antag -27.6%.
Screening Cc1ccc(-c2csc3nnc(SCC(=O)Nc4nsc(-c5ccccc5)n4)n23)cc1 returned ALDH1A1 inh 8.91µM*, IMPase Li cell -6.2%[38.3 µM], IMPase cell inh 0.8, HPGD inh -4.1%, 12-hLO inh -9.3% and NPSR antag inconclusive.
`COC(=O)C(Sc1nc(C)cc(C)c1C#N)c1ccccc1` (configuration not stated) gave ALDH1A1 inh 5.2%, IMPase Li cell 7.6%[38.3 µM], IMPase cell inh 12.4, HPGD inh -6.1%, 12-hLO inh -10.7% and NPSR antag inconclusive.
For Nc1[nH][nH]c(=O)c1N=Nc1cccc(Cl)c1 the results were ALDH1A1 inh 4.2%, IMPase Li cell 24.2% and NPSR antag 57.9%.
Screening Cc1c(N2C(=O)/C(=C/C3CC=CCC3)SC2=S)c(=O)n(-c2ccccc2)n1C (configuration not stated) returned NPSR antag -31.9%.
`CCC(=O)c1cc(F)c(N2CCN(C(=O)c3ccco3)CC2)cc1C` gave ALDH1A1 inh inconclusive, IMPase Li cell -29.1%[38.3 µM], IMPase cell inh 3.5, HPGD inh -20.2%, 12-hLO inh 4.5% and NPSR antag -14.2%[46.1 µM].
For Cn1c(=O)c(C(=O)COc2ccc(C#N)cc2)c(N)n(Cc2ccccc2)c1=O the results were ALDH1A1 inh 3.7%, IMPase Li cell 6.6% and NPSR antag -27.4%.
`CCCc1cc(C(=O)Nc2ccccc2SC)no1` gave ALDH1A1 inh inconclusive, IMPase Li cell 55.0%[38.3 µM], IMPase cell inh 12.2, HPGD inh 22.4µM*, 12-hLO inh -3.8% and NPSR antag -13.9%[46.1 µM].
Screening Cc1cc(O)c(/C=N/Nc2ccccc2)c(=O)o1 returned ALDH1A1 inh 7.94µM*, IMPase Li cell 62.1%[38.3 µM], IMPase cell inh 39.3, HPGD inh -29.6%, 12-hLO inh inconclusive and NPSR antag -29.5%[46.1 µM].
O=C(CSc1nnc2scc(-c3ccccc3)n12)Nc1nsc(-c2ccccc2)n1 was read as ALDH1A1 inh inconclusive, IMPase Li cell inconclusive, IMPase cell inh 6.4, HPGD inh inconclusive, 12-hLO inh -8.3% and NPSR antag -6.1%[46.1 µM].
For O=C(COC(=O)CNC(=O)c1ccc(Br)cc1)NCCC1=CCCCC1 the results were ALDH1A1 inh inconclusive, IMPase Li cell -6.7% and NPSR antag 7.4%.
`COc1ccc(-c2cnnn2-c2ccc(NC(=O)c3ccc(S(=O)(=O)N4CCCCC4)cc3)cc2)cc1OC` gave ALDH1A1 inh inconclusive, IMPase Li cell 3.2%, HPGD inh inconclusive, 12-hLO inh -1.6% and NPSR antag 3.16µM*.
CCOc1ccc(CNc2ccc(N3CCCC3)cc2)cc1 was read as ALDH1A1 inh 7.94µM*, IMPase Li cell 9.4%, IMPase cell inh 25.8, HPGD inh -1.6%, 12-hLO inh -28.7% and NPSR antag -27.1%[46.1 µM].
